# CCT chaperon mod: changes cytosolic chaperonin activity. purified chaperonin ATPase assay, HTRF ADP detection, 30 min. activity change, % (test concentration not listed), hits read low. 360,000 tested, 0.3% active; in the data active = activity change below about -30%
#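 First, chaperonin was dispensed at 40 nM or 20 nM final depending on batch activity. Next, compounds were pinned at 76 uM and ATP added at 10 uM. After 30 min at 37 °C, ADP detection reagents ran 30 min at ambient temperature.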
# Six1-Eya2 inh: inhibitors of human Six1/Eya2 interaction; AlphaScreen GST-Six1/His-Eya2 binding, biochemical; stronger effect = lower value; activity change, % (no concentration beside the values); 360,000 tested, 0.56% active
# Target sequence (O00167 whole entry, looked up): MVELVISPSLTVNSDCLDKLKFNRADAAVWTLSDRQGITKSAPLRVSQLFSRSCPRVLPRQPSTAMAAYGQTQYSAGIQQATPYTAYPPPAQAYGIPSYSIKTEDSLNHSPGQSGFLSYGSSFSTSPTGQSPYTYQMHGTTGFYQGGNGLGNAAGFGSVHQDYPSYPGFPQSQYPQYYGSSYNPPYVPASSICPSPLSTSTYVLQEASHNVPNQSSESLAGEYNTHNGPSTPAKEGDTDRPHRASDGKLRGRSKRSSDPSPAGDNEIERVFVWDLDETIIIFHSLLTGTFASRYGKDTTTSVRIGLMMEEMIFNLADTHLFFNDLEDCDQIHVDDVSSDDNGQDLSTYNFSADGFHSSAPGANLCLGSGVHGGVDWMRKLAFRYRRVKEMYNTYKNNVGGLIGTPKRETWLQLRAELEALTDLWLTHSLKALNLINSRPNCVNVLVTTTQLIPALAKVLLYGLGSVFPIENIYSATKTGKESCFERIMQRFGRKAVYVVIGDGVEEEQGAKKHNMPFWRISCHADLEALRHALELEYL
# Target sequence (Q15475 whole entry, looked up): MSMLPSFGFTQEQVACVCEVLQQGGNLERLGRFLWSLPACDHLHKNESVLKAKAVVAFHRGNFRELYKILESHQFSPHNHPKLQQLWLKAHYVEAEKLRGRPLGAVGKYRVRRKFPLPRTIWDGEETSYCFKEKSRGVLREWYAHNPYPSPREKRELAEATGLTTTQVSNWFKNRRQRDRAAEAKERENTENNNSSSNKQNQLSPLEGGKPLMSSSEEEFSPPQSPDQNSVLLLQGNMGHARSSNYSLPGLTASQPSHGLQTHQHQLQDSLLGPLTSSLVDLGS
#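 AlphaScreen luminescence read after one hour at 37 °C in darkness. Pin-transferred compounds met GST-Six1 and His-Eya2 protein (5X stock 250 nM/500 nM) plus glutathione donor and Ni-chelate acceptor beads (5X, 50 ug/mL).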
# CtBP-E1A blk: blocks the CtBP interaction with E1A | AlphaScreen GST-E1A/His-CtBP binding, 1536-well; stronger effect = lower value | 340,000 tested, 0.49% active | activity change, % (no concentration beside the values) | AID 651724
#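 Steps: dispense buffer (Tris pH 8.0, NaCl 300 mM, TCEP 1 mM, BSA, Tween 20); add 5X protein mix (GST-E1A, His-CtBP, 125 nM each); pin 23 nL compound; 2 h at 37 °C, dark; add 5X beads (50 ug/mL); 1 h; read.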
# pAkt inh: blocks phosphorylation of Akt; Neuro2A IGF-stimulated pAkt S473 HTRF, 20 min; stronger effect = lower value; activity change, % for hits at 50 µM; 360,000 tested, 0.32% active; in the data active = activity change below about -80%; inconclusive = mostly about -51% to -80%
#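 Neuro2A cells (4,500/well, DMEM with 0.5% FBS) were treated with compound at a single 50 µM final concentration, stimulated with 6 nM IGF for 20 min at 37 °C, and lysed. Phospho-Akt Ser473 was read by HTRF as 665/615 ratio ×10^4.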
# * hit, by the source's call; i = inactive; ? = inconclusive; . = no result given; ! = repeats disagree. In the library only some 1.3% were active in any assay of this set; here they are far more common. Rule as the data show it, unless noted: active = activity change below about -65%; inconclusive = mostly about -30% to -63%; inactive = weaker than that. % is scaled to controls: 0 for no effect and ±100 for the full control effect.
SMILES,CCT chaperon mod,Six1-Eya2 inh,CtBP-E1A blk,pAkt inh
N#Cc1ccccc1OCC(=O)N(C1CCCCC1)C1CCS(=O)(=O)C1 (stereo not given),-1,4,6,i
O=C(Nc1nc(-c2ccc(S(=O)(=O)N3CCCC3)cc2)cs1)c1cccs1,1,-73*,-75*,i
O=C(Nc1nnc(CC(c2ccccc2)c2ccccc2)s1)c1ccco1,1,1,0,-112%*
COc1cccc(/C=N/NC(=O)c2c(C)nc3ccc(Br)cn23)c1O,-2,-92*,-91*,i
COCCN1C[C@@H](CO)O[C@@H](n2cnc3c(NC(C)C)ncnc32)C1,0,0,3,i
CCc1cccc(C)c1NC(=O)CN(C)C1=NS(=O)(=O)c2ccccc21,1,6,.,i
O=C(Nc1ccccc1N1CCCC1)C1CC(=O)N(Cc2ccccc2)C1 (stereo not given),0,3,-24,i
COc1cccc(C(=O)N(C)CC2CCN(CCc3cccc(C(F)(F)F)c3)CC2)c1,0,-2,.,i
COc1ccc(NC(=O)c2cc(C3CCCCN3S(=O)(=O)c3c(C)noc3C)on2)c(C)c1 (stereo not given),1,2,2,i
O=C(CNC(=O)c1ccccc1)N/N=C/c1cc(Br)ccc1O,2,-65*,10,i
O=C(NCc1ccccc1)c1cc(S(=O)(=O)N2CCOCC2)ccc1F,1,8,-2,-114%*
c1ccc(N=Nc2ccc3cccccc2-3)cc1,1,-98*,-90*,i
c1cn2cc(-c3ccc4c(c3)OCO4)nc2s1,-63*,-11,-9,.
O=C(COc1ccc(Cl)cc1)N/N=C/c1cccc2cccnc12,0,?,?,i
Cc1ccc(NC(=O)NC(=O)COC(=O)c2ccc(O)cc2O)c(C)c1,0,-9,-1,i
COc1ccccc1Nc1nc(-c2c(C)nc3ncccn23)cs1,-2,-85*,-92*,i
CCOc1ccc(/C=N/Nc2cc(N3CCOCC3)ncn2)c(O)c1,0,-71*,?,i
O=C(C1CCN(S(=O)(=O)c2ccc(F)cc2)CC1)N1CCOCC1,-41*,7,-22,i
O=C(O)c1cccc2c1-c1ccc(Cl)cc1C2=O,0,2,4,i
COc1ccc(OC)c(/C=C/C(=O)Oc2ccc(C(C)=O)cc2)c1,-1,-23,-88*,i
COc1ccc(Nc2cc3n(c(=O)n2)CCc2cc(OC)c(OC)cc2-3)c(C)c1,0,?,.,i
CN(CC(=O)Nc1c(Cl)cccc1Cl)C(=O)C1=COCCO1,0,0,16,i
Clc1ccc(CNc2ccc3nnc(-c4ccccc4)n3n2)cc1,-3,-3,-2,i
O=C(CSc1nnc(C2CC2)n1C1CC1)N1CCN(c2ccc(O)cc2)CC1,-1,-19,-11,i
O=C1/C(=C/c2ccc(C(=O)O)cc2)CCC/C1=C\c1ccc(C(=O)O)cc1,-2,-67*,3,i
SMILES,CCT chaperon mod,Six1-Eya2 inh,CtBP-E1A blk,pAkt inh
O=C(Nc1cccnc1)c1cc2c(s1)-c1ccccc1OC2,-71*,24,.,.
CCC(C)[C@@H](N)C(=O)N/N=C/c1cccc2nccnc12 (stereo not given in full),1,-87*,-71*,i
Cc1ccc(C2=CC(c3cccs3)n3nnnc3N2)cc1 (stereo not given),-1,4,4,i
O=C(N/N=C/c1sc(=O)[nH]c1-[n+]1ccc2ccccc2c1)c1ccccc1[O-],1,?,-75*,i
O=S(=O)(Nc1ccc(C(F)(F)F)cc1)c1cccs1,1,11,4,i
CN(C)c1ccc(N=Nc2ccc(C(=O)O)cc2)cc1,1,-11,-6,i
COc1cccc(N(CC(=O)NC(C)c2ccccc2)S(C)(=O)=O)c1 (stereo not given),-3,3,5,-119%*
CNC[C@@H]1Oc2ccc(NS(=O)(=O)c3ccc(Cl)cc3)cc2C(=O)N([C@H](C)CO)C[C@@H]1C,1,0,7,i
Cc1cccc(CSC2=CS(=O)(=O)c3ccccc3N2)c1,1,-4,-1,i
CCOC(=O)C1CCN(C(=O)C2CCCN(c3ncnc4c3nc3n4CCCCC3)C2)CC1 (stereo not given),-2,-2,.,.
CN1CCN(c2ccccc2NC(=O)c2cc3c(s2)-c2ccccc2OC3)CC1,-2,-1,-79*,i
Brc1ccc(C2=Nc3cccc4cccc(c34)N2)o1,-44*,7,0,i
COCCN1CN(S(=O)(=O)c2ccccc2)c2nc3ccccc3nc21,-2,-82*,-2,i
CC(C(=O)O)N1C(=O)/C(=C/C=C/c2ccco2)SC1=S (stereo not given),-2,-74*,-7,i
COc1cc2c(cc1OC)-c1cc(Nc3ccccc3)nc(=O)n1CC2,0,-76*,1,i
Cc1sc2ncnc(N)c2c1C,-55*,8,-7,i
COc1ccc2c(c1)OC[C@H]1[C@H]2N2C(=O)CN(Cc3ccccc3)C(=O)[C@@]2(C)[C@H]1c1ccccc1,1,-7,7,i
O=C(Nc1ccc(C(F)(F)F)cc1)C1CCCCN1S(=O)(=O)c1ccccc1 (stereo not given),-1,9,0,i
COc1ccc(OCC(=O)N/N=C/c2cccc3cccnc23)cc1,-1,-80*,-86*,i
CCCn1nc(C(=O)NNC(=O)C2CSC3(C)CCC(=O)N23)c2ccccc2c1=O (stereo not given),-3,2,3,i
CCC(=O)NC(c1cccs1)c1cc([N+](=O)[O-])c2cccnc2c1O (stereo not given),-7,-85*,-83*,i
O=C(CN1C(=O)NC2(CCCc3ccccc32)C1=O)c1ccc(F)c(F)c1 (stereo not given),-4,5,4,i
CCc1ccccc1N(C)S(=O)(=O)c1ccc(-c2cc(C)no2)s1,1,0,.,i
CSc1nc(-c2ccc(Cl)cc2)nn1S(=O)(=O)c1ccccc1,-2,0,6,-115%*
CCOC(=O)c1c(P(=O)(N2CCOCC2)N2CCOCC2)noc1N,-54*,0,5,i
CC(=NNc1nc2ccccc2s1)c1ccncn1,-1,?,-78*,i
O=C(CSc1n[nH]c(=O)[nH]c1=O)Nc1ccc2c(c1)C(=O)c1ccccc1C2=O,-2,-72*,-85*,i
CC1(C)CC(=O)C2=C(C1)N1C(=C(C#N)C2c2ccc(Cl)cc2)N=C(N)c2ccccc21 (stereo not given),-36*,-20,-15,i
COc1cc2c(cc1OC)CN(CCC(C)c1ccc(Cl)cc1)CC2 (stereo not given),0,-8,-19,i

# Screens: PubChem BioAssay, National Center for Advancing Translational Sciences (NCATS)
